Consider 22 compounds from ChEMBL document CHEMBL4296182, “CO-ADD screening of NIH NCI Diversity Set V”.

For part of these data: Results with a measured potency or affinity are listed apart.

The subject of one test is Staphylococcus aureus. The test can be described thus: Antibacterial activity against Staphylococcus aureus MRSA ATCC 43300 (CO-ADD:GP_020); MIC in CAMBH media using NBS plates, by Resazurin F(560/590). As to conditions: Concentration 20 uM, ASSAY_TEST Inhibition of Bacterial Growth, detection method Resazurin, Fluorescence (ex560/em590), MEDIA CAMHB, plate type 384well, CORNING #3640, time 18 hr. The test is classed as functional.

The next test relates to Acinetobacter baumannii. The test can be described thus: Antibacterial activity against Acinetobacter baumannii ATCC 19606 (CO-ADD:GN_034); MIC in CAMBH media using NBS plates, by Resazurin F(560/590). The test is classed as functional. As to conditions: Concentration 20 uM, ASSAY_TEST Inhibition of Bacterial Growth, detection method Resazurin, Fluorescence (ex560/em590), MEDIA CAMHB, plate type 384well, CORNING #3640, time 18 hr.

The subject of another test is Escherichia coli. The test can be described thus: Antibacterial activity against Escherichia coli ATCC 25922 (CO-ADD:GN_001); MIC in CAMBH media using NBS plates, by Resazurin F(560/590). It counts as functional. The note with it: Concentration 20 uM, ASSAY_TEST Inhibition of Bacterial Growth, detection method Resazurin, Fluorescence (ex560/em590), MEDIA CAMHB, plate type 384well, CORNING #3640, time 18 hr.

In a further test the test system is Klebsiella pneumoniae. The note with it: Concentration 20 uM; ASSAY_TEST Inhibition of Bacterial Growth; detection method Absorption (OD600); MEDIA CAMHB; plate type 384well; NBS; CORNING #3640; time 18 hr.
For the next test, the system named is Candida albicans. The note with it: 20 µM.
Another test deals with Cryptococcus neoformans. The note with it: Concentration 20 uM; ASSAY_TEST Inhibition of Fungal Growth; detection method Resazurin; Absorption (OD600-OD570); plate type 384well; NBS; CORNING #3640.

`COc1c(/C=N/NC(N)=O)c(OC)c(OC)c2c1CCO2`: the Inhibition with Staphylococcus aureus is 5.41%; with Acinetobacter baumannii, 0.63%; in the test on Escherichia coli, -9.64%; in the test on Klebsiella pneumoniae, 15.41%; with Candida albicans, 4.39%; in the test on Cryptococcus neoformans, 14.65%.

For `CCC(CC)c1ncc[nH]1`, the Inhibition was -6.72% in the test with Staphylococcus aureus; -6.57% with Acinetobacter baumannii; 9.75% with Escherichia coli; 17.39% in the test on Klebsiella pneumoniae; -1.38% in the test with Candida albicans; -3.12% with Cryptococcus neoformans.

Consider `CC(C)NCC1CCc2cc(CO)c([N+](=O)[O-])cc2N1` (configuration not stated) [OXAMNIQUINE], for which the Inhibition is 9.47% in the test on Staphylococcus aureus; -13.41% in the test on Acinetobacter baumannii; 4.95% with Escherichia coli; 3.1% in the test with Klebsiella pneumoniae; 2.55% with Candida albicans; -8.23% in the test on Cryptococcus neoformans.

`CCCN(CCC)c1ccc(/C=C/c2ccc3cc(OCC)ccc3n2)cc1`: the Inhibition in the test on Staphylococcus aureus was 6.79%; in the test with Acinetobacter baumannii, 8.69%; in the test with Escherichia coli, -3.61%; in the test on Klebsiella pneumoniae, 28.88%; in the test on Candida albicans, -0.13%; in the test on Cryptococcus neoformans it was -5.04%.

`[O-][n+]1ccc(CC(O)(C(F)(F)F)C(F)(F)F)cc1`: the Inhibition in the test on Staphylococcus aureus was -9.72%; with Acinetobacter baumannii, -5.31%; with Escherichia coli, -11.83%; in the test with Klebsiella pneumoniae it was 9.87%; in the test with Candida albicans, 4.37%; with Cryptococcus neoformans, -2.34%.

As for `N#CCS(=O)(=O)c1cccc[n+]1[O-]`, the Inhibition is 7.02% in the test with Staphylococcus aureus; -20.49% with Acinetobacter baumannii; 18.56% in the test with Escherichia coli; 15.26% in the test with Klebsiella pneumoniae; 4.91% in the test with Candida albicans; -4.09% in the test with Cryptococcus neoformans.

Take `CC(C)CNC(=O)/C=C\C(=O)O`: the Inhibition with Staphylococcus aureus is -0.87%; with Acinetobacter baumannii, -6.9%; in the test with Escherichia coli, -14.17%; in the test on Klebsiella pneumoniae it was 9.3%; in the test with Candida albicans it was 3.69%; in the test with Cryptococcus neoformans it was 32.61%.

On to `NC1=NC(c2ccc(Cl)cc2)N(c2ccc(S(N)(=O)=O)cc2)C(N)=N1` (configuration not stated), for which the Inhibition in the test with Staphylococcus aureus is -8.08%; in the test with Acinetobacter baumannii, 15.66%; with Escherichia coli, 1.13%; in the test with Klebsiella pneumoniae, 8.28%; in the test with Candida albicans it was -0.99%; with Cryptococcus neoformans it was -3.51%.

As to `CCOC(=O)N1CCc2cc(OC)c(OC)c3c2c1cc1cc(OC)c(OC)cc13`, the Inhibition in the test with Staphylococcus aureus was -2.61%; with Acinetobacter baumannii, -15.62%; in the test with Escherichia coli, 19.24%; with Klebsiella pneumoniae, 9.85%; with Candida albicans, 5.76%; in the test with Cryptococcus neoformans, -3.38%.

As to `O=C(O)CSc1nc2ccccc2s1`, the Inhibition in the test with Staphylococcus aureus was 14.28%; with Acinetobacter baumannii it was -9.51%; in the test on Escherichia coli, 3.19%; with Klebsiella pneumoniae, 0.1%; in the test with Candida albicans, 13.9%; in the test with Cryptococcus neoformans, -12.74%.

For the compound `Clc1ccc2nc3ccccc3cc2c1`, the Inhibition in the test on Staphylococcus aureus is 16.29%; in the test with Acinetobacter baumannii, 9.09%; with Escherichia coli, 4.02%; in the test on Klebsiella pneumoniae it was 9.96%; in the test on Candida albicans, 5.41%; in the test on Cryptococcus neoformans it was -4.77%.

Take `COc1ccc([N+](=O)[O-])cc1NS(=O)(=O)c1ccc(C)cc1`: the Inhibition is 7.11% in the test with Staphylococcus aureus; 4.99% in the test on Acinetobacter baumannii; 7.35% in the test with Escherichia coli; 9.82% in the test on Klebsiella pneumoniae; 5.66% in the test on Candida albicans; -6.48% in the test on Cryptococcus neoformans.

In the case of `CCOC(=O)C1CC(=O)c2cc(OC)c(OC)cc2C1` (configuration not stated), the Inhibition was -2.55% with Staphylococcus aureus; 9.78% with Acinetobacter baumannii; 7.27% in the test with Escherichia coli; 13.25% with Klebsiella pneumoniae; 3.32% with Candida albicans; -12.53% in the test on Cryptococcus neoformans.

Regarding `CCOC(=O)c1c(C)oc(C)c(C(=O)OCC)c1=O`, the Inhibition was 10.05% in the test with Staphylococcus aureus; 8.54% in the test on Acinetobacter baumannii; -0.85% with Escherichia coli; 10.69% with Klebsiella pneumoniae; 0.83% in the test with Candida albicans; -7.36% with Cryptococcus neoformans.

`O=C(Cn1ccc(=O)[nH]c1=O)Nc1ccc(C(=O)O)c(O)c1`: the Inhibition with Staphylococcus aureus is 10.2%; with Acinetobacter baumannii it was -9.39%; in the test on Escherichia coli, 10.79%; with Klebsiella pneumoniae, 11.75%; in the test on Candida albicans it was -1.14%; in the test on Cryptococcus neoformans, -6.61%.

As for `Nc1nc(N)c(/N=N/c2ccc(S(N)(=O)=O)cc2)c(O)n1`, the Inhibition is 11.8% with Staphylococcus aureus; -8.6% in the test with Acinetobacter baumannii; -8.26% in the test with Escherichia coli; 23.84% with Klebsiella pneumoniae; 0.97% with Candida albicans; -15.08% in the test with Cryptococcus neoformans.

As to `Nc1ccc(S(=O)(=O)NCC2CCCCO2)cc1` (configuration not stated), the Inhibition in the test with Staphylococcus aureus was 11.97%; in the test on Acinetobacter baumannii, 6.11%; in the test on Escherichia coli, 1.65%; in the test with Klebsiella pneumoniae, 16.22%; in the test on Candida albicans it was 0.19%; in the test with Cryptococcus neoformans, -11.32%.

As to `Cc1cc2cc3c(=O)[nH]c(=O)cc-3n(CC(O)C(O)C(O)CO)c2cc1C` (configuration not stated), the Inhibition with Staphylococcus aureus is 10.31%; in the test with Acinetobacter baumannii it was 8.52%; with Escherichia coli, -0.29%; with Klebsiella pneumoniae, 10.28%; in the test on Candida albicans it was -1.58%; in the test on Cryptococcus neoformans it was -7.62%.

For `Oc1ccc2ccccc2c1/N=N/c1ccc(F)cc1`, the Inhibition with Staphylococcus aureus is 3.11%; in the test with Acinetobacter baumannii, 4.07%; with Escherichia coli it was -0.77%; in the test with Klebsiella pneumoniae, 13.5%; in the test on Candida albicans, -3.66%; in the test on Cryptococcus neoformans, -8.4%.

`COC1OC(O)C(NC(=O)C(F)(F)F)CC1O` (configuration not stated): the Inhibition in the test with Staphylococcus aureus was 15.69%; with Acinetobacter baumannii, 9.13%; in the test on Escherichia coli, 5.88%; in the test on Klebsiella pneumoniae, 16.01%; with Candida albicans, 3.69%; with Cryptococcus neoformans, -8.11%.

In the case of `C1COCCN1.O=C(O)C(C=C(Cl)Cl)N1CCOCC1` (configuration not stated), the Inhibition in the test with Staphylococcus aureus was 15.53%; in the test with Acinetobacter baumannii, -4.57%; in the test with Escherichia coli, -1.54%; with Klebsiella pneumoniae it was 22.22%; with Candida albicans it was 3.18%; with Cryptococcus neoformans, -2.22%.

In the case of `CCOC(=O)N1CCN(Cc2c(O)ccc3ccccc23)CC1`, the Inhibition in the test on Staphylococcus aureus is 1.46%; in the test on Acinetobacter baumannii it was -8.59%; with Escherichia coli, 8.73%; with Klebsiella pneumoniae it was 12.37%; with Candida albicans it was 3.24%; with Cryptococcus neoformans, -5.96%.
